# Screens deposited in PubChem BioAssay by several laboratories.
# DAX1 inh-1 – DAX1 (NR0B1) inhibitors on StAR promoter, primary screen, cell-based, luminescence, SF-1 (NR5A1), full-length DAX-1; HEK293T StAR-luciferase reporter, SF-1/DAX-1 repression relief; inhibition, % at 6.8 µM; 370,000 compounds, 1.1% hits;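 active means inhibition above the mean over all tested compounds plus 3 SD, cut at about 3.6% in these data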;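 further: 0% = DAX-1 cells with DMSO and 100% = cells lacking DAX-1 with DMSO; higher inhibition means more luminescence from relief of DAX-1 repression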
# DAX1 inh-2 – DAX1 (NR0B1) inhibitors, primary screen, cell-based, HEK293, Gal4-DAX1, luciferase luminescence; Nuclear receptor subfamily 0 group B member 1 (Homo sapiens), P51843; inhibition, % at 6.75 µM; 340,000 compounds, 0.99% hits; AID 504766, 2011; HEK293 Gal4-DAX1 luciferase reporter;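 active means inhibition above the mean over all tested compounds plus 3 SD, cut at about 4.2% in these data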;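 further: 0% = DAX1-transfected cells with DMSO and 100% = empty-vector control cells with DMSO; inhibition shows as a rise in luminescence from relieved DAX1 repression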
# hgDAF12 agonist – H. glycines DAF-12 receptor agonists, primary screen, cell-based, luminescence, HEK293, GAL4 fusion, UAS-luciferase; Nuclear hormone receptor DAF-12 (Heterodera glycines), GAL4 fusion; HEK293 GAL4-hgDAF12 UAS-luciferase reporter, agonist luminescence; normalized to butyrate control; activation, % at 6.8 µM; 370,000 compounds, 1.8% hits;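 active means activation above a cutoff set at the mean of all screened compounds plus 3 SD, cut at about 10% in these data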;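 further: 0% = DMSO wells and 100% = sodium butyrate wells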
# ssDAF12 agonist – S. stercoralis DAF-12 nuclear receptor activators, primary screen, cell-based, luminescence, HEK293, GRIP1 co-expression, lit1-tk-luc; Nuclear hormone receptor DAF-12 (Strongyloides stercoralis); HEK293 ssDAF-12/GRIP1 lit1-tk-luc reporter; % of 3 µM dafachronic acid response; activation, % at 6.8 µM; 370,000 compounds, 1% hits; AID 652126, 2013;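 active means activation above the mean over all tested compounds plus 3 SD, cut at about 0.9% in these data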;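 further: 0% = DMSO-only wells and 100% = 3 µM delta7-dafachronic acid wells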
# NR1D1 modulator – modulators of Rev-erb alpha DNA binding, primary screen, biochemical, FITC-DNA, fluorescence polarization, uHTS | activity, % at 10 µM | 370,000 compounds, 0.79% hits | Nuclear receptor subfamily 1 group D member 1 (Homo sapiens), P20393 | AID 1259318, 2017 | Rev-erbα–FITC-DNA binding, 90 min;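 active means activity above about 14%, limit read from the data; passing the limit was not always enough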;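 further: 0% = DMSO wells with 35 nM protein and 100% = DMSO wells with 750 nM protein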
# hcDAF-12 act – H. contortus DAF-12 nuclear receptor activators, primary screen, cell-based, luminescence, HEK293, lit1-tk-luc reporter; HEK293 hcDAF-12 lit1-tk-luc reporter; 0% DMSO, 100% Δ7-dafachronic acid; activation, % at 6.8 µM; 370,000 compounds, 1.4% hits; AID 652067, 2013;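 active means activation above the mean of all tested compounds plus 3 SD, cut at about 5.5% in these data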;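 further: 100% = response to 3 µM Δ7-dafachronic acid high control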
# hgDAF12 ag – H. glycines DAF-12 receptor agonists, confirmation, cell-based, luminescence, HEK293, GAL4-LBD fusion; AID 743050, 2013; activation, % at 6.8 µM; shares compounds with hgDAF12 agonist; HEK293 GAL4-hgDAF12 luciferase reporter, agonist mode; percent of butyrate response; 3,300 compounds, 80% hits;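 active means mean activation over triplicate wells above the hit cutoff derived from the earlier primary screen, cut at about 11% in these data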;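 further: 0% = DMSO low control and 100% = 2 mM sodium butyrate high control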
# LXRb DAF12 ctr – LXR agonists, Gal4 luciferase reporter, confirmation, counter-screen for hgDAF-12 agonist project, cell-based, luminescence, HEK293, H. glycines campaign; shares compounds with hgDAF12 agonist; 24 h; activation, % at 6.8 µM; 3,300 tested, under 10 active; AID 743051, 2013;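 active means mean activation of the triplicate above a set limit carried over from the primary screen, none filed active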
# Target sequence (P55055 whole entry, looked up, the tested form may be a part): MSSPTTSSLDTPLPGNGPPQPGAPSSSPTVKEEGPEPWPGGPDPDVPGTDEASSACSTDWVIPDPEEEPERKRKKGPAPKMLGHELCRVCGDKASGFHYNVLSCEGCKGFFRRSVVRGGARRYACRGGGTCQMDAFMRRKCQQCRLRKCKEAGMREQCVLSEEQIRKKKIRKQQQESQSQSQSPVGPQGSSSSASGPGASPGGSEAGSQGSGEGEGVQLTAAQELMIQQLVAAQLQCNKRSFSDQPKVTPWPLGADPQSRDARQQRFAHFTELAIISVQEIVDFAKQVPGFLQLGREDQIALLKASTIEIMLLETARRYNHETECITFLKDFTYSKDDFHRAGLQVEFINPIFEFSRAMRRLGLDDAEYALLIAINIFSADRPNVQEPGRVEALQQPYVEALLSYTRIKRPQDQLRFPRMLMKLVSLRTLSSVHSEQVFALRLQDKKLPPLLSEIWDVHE
# Numbers without * were called inactive; / = not tested or not shown. Hits are enriched below; roughly 4.8% of the tested compounds scored in any of these assays.
SMILES,DAX1 inh-1,DAX1 inh-2,hgDAF12 agonist,ssDAF12 agonist,NR1D1 modulator,hcDAF-12 act,hgDAF12 ag,LXRb DAF12 ctr
COC(=O)C1=C(C)N(Cc2ccc(C(F)(F)F)cc2)C(=NCc2ccccc2)NC1c1cccc(Cl)c1 (stereo not drawn),0,/,-1,-1,1,5,/,/
COC(=O)[C@@H](C)NC(=O)C(Cc1ccc2c(c1)OCO2)NC(C)=O (stereo partly drawn),0,/,-1,-1,-3,-1,/,/
CC(=O)Cn1cnc2c(cnn2-c2ccc(C)c(C)c2)c1=O,1,3,15*,1,1,-3,12*,0
Cc1ccc(C(=O)N/N=C2\CCc3ccccc32)c(C)c1,2,2,15*,0,0,0,14*,1
C/C(=N/NC(=O)c1cccs1)c1ccco1,3,2,18*,0,3,3,9,0
O=C(Nc1ccc2c(c1)Cc1ccccc1-2)NC1CCCCN(Cc2cccc(Cl)c2)C1=O (stereo not drawn),1,/,8,-1,2,-1,/,/
c1ccc(CSc2ccc(-c3ccco3)nn2)cc1,2,1,15*,0,-7,1,15*,1
Fc1ccc(-c2cnn3c(-c4ccncc4)ccnc23)cc1,2,3,16*,1,-3,3,18*,1
CC1(C)CC(=O)C=C(c2ccccc2-c2ccc3c(c2)OCO3)C1=O,-1,/,0,-1,14,0,/,/
C#CCCCN([C@H](C(=O)OC)C(C)C)S(=O)(=O)c1ccc(F)cc1Br,0,/,0,-1,0,1,/,/
Cn1cc(Br)c(C(=O)NNC(=O)c2ccc(Br)cc2)n1,2,1,14*,-1,4,0,4,0
Cc1ccccc1NC(=S)N/N=C/c1ccc(O)cc1O,1,4,20*,0,3,4,7,0
Cc1cc(C)c2sc(N)nc2c1,-1,-1,14*,-1,-1,-2,1,0
Nc1ccccc1SCc1cn2cccnc2n1,1,2,14*,0,4,4,4,0
c1ccc(OCCSc2nnnn2-c2ccccc2)cc1,3,2,16*,0,1,4,19*,1
O=C(Nc1ccon1)c1ccc(N2CCCCC2)c([N+](=O)[O-])c1,2,2,15*,0,2,3,17*,1
CCOC(=O)[C@@]12CN(C(=O)OC(C)(C)C)CC=C1N(Cc1ccc(OC)cc1)C(=O)[C@H]2CC(=O)N1CCSCC1,-1,/,0,-1,2,0,/,/
c1cncc(-c2nc(-c3ccco3)cs2)c1,0,0,3,0,-9,-1,/,/
C=CCNCCCCOc1ccc(OCc2ccccc2)cc1,3,1,15*,-1,1,3,17*,1
Nc1[nH]c(C(=O)c2ccccc2)c(-c2ccc(Cl)cc2Cl)c1C(=O)NCCC1=CCCCC1,/,/,0,-2,-8,0,/,/
COc1cc(O)c(C(CC(=O)N2CCC(C)CC2)c2ccc3c(c2)OCO3)c(OC)c1 (stereo not drawn),/,/,3,-2,-4,-2,/,/
O=C(CNC(=O)c1ccccc1)OC1CCCCC1,3,2,16*,-1,-3,3,18*,1
CCOC(=O)c1ccc(NC(=O)/C=C/c2cccs2)cc1,1,0,19*,0,6,2,9,0
COc1ccc(OCC(C)CN2CCC(C(O)(c3ccccc3)c3ccccc3)CC2)cc1 (stereo not drawn),0,/,-3,-1,1,-3,/,/
COc1ccc(/C(N)=N/OC(=O)Cc2cccs2)cc1,1,0,10,-1,-2,4,/,/
SMILES,DAX1 inh-1,DAX1 inh-2,hgDAF12 agonist,ssDAF12 agonist,NR1D1 modulator,hcDAF-12 act,hgDAF12 ag,LXRb DAF12 ctr
O=S(=O)(CC1NCc2cc(F)ccc21)NCc1ccccc1 (stereo not drawn),-1,/,0,-1,4,1,/,/
COC(=O)c1cc(-c2c(C)noc2C)c(=O)n2c1CCC2,-1,/,-1,-1,-6,2,/,/
CCCCCCC12C(=Cc3cc(C)ccc31)c1ccccc1C(CC(=O)NCc1ccccc1)N2C(=O)OC (stereo not drawn),0,/,-1,-1,-2,1,/,/
O=C(CSc1nnc(-c2ccccc2)n1-c1ccccc1)NN=C/C=C\c1ccccc1[N+](=O)[O-],-1,/,-3,-2,-6,-2,/,/
CCc1ccc(C(=O)Nc2cc3c(cc2Cl)OCCCO3)cc1,3,4,14*,1,-2,3,14*,1
O=C(CSc1nnc(SCc2cccc3ccccc23)s1)Nc1ccccc1-c1ccccc1,-2,/,0,-1,1,-3,/,/
Nc1cc2c(cc1Cl)-c1ccccc1C2=NO,0,3,16*,-1,-3,1,7,0
OCCOCCNc1ncnc2c1cnn2-c1ccc(Cl)cc1,4.5*,3,15*,0,-3,5,17*,1
CC(=NNC(N)=S)c1ccc2cc3c(cc2c1)OCO3,3,4,25*,0,8,4,13*,1
Cc1cccc(N=Nc2cnc(N)s2)c1,1,4.4*,18*,-1,3,4,7,0
COC(=O)[C@]12C[C@H](CC(=O)NCCCCc3ccccc3)C(=O)N(Cc3cccc4ccccc34)C1=C[C@H](C1CCCC1)O[C@@H]2C,0,/,0,-1,0,-1,/,/
CCOC(=O)c1oc2nc3c(cc2c1N)COC(C)(C)C3,0,0,6,-1,-9,1,/,/
